Rv3671c protease = Rv3671c (M. tuberculosis) protease inhibition; AID 2606; inhibition, % at 5.96 µM; 320,000 tested, 0.048% active; in the data active means inhibition above about 38%;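 further: extracellular domain of Rv3671c used as enzyme; 0% = enzyme with DMSO and 100% = no enzyme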
RecA splice inh = inhibitors of M. tuberculosis RecA intein splicing; P9WHJ3; cell-free RecA intein splicing, fluorescence; inhibition, % (concentration not given with the values); 290,000 tested, 0.75% active; in the data active means inhibition above about 30%;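 further: 0% = vehicle wells and 100% = reference inhibitor control wells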
Mtb bLac sens = beta-lactam sensitization of Mtb H37Rv. 330,000 tested, 0.27% active. AID 434955. M. tuberculosis H37Rv growth with meropenem, percent inhibition. inhibition, % at 25 µM; call rule not given here;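 further: growth measured after seven days incubation then overnight dye step; 0% = bacteria only wells and 100% = bacteria with antibiotic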
GDH-TPI inh = GDH-TPI coupled enzyme inhibition counter-screen | GDH-TPI coupled enzyme counterscreen, NADH absorbance | inhibition, % at 4.8 µM | 360,000 tested, 1.2% active | AID 588335; in the data active means inhibition above about 30%;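 further: 0% = DMSO wells and 100% = wells lacking the enzyme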
FBA Mtb inh = inhibits M. tuberculosis FBA enzyme. AID 588726. inhibition, % at 1 µM. 360,000 tested, 2.3% active. purified M. tuberculosis FBA, fluorescence read-out; in the data active means inhibition above about 27%;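 further: 0% = vehicle and 100% = reference inhibitor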
UGM FP inh = blocks M. tuberculosis UGM enzyme; P9WIQ1; purified UGM, fluorescence polarization probe displacement; inhibition, % at 10 µM; 320,000 tested, 0.06% active; in the data active means inhibition above about 10%, passing the limit was not always enough
Target sequence (P9WIQ1 whole entry, looked up): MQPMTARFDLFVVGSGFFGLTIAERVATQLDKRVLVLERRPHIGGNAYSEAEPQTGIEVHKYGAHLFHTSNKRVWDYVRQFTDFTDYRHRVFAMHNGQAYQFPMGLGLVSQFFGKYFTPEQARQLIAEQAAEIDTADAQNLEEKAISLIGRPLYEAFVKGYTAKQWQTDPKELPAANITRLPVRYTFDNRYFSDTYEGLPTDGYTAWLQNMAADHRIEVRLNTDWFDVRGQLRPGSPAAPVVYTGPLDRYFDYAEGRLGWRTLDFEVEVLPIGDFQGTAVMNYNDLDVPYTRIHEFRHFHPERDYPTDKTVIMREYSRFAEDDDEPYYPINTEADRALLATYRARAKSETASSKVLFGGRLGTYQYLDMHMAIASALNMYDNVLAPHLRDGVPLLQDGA
An asterisk follows results filed as active. An excerpt weighted towards active compounds, which were near 4% of everything screened.

Screening Cc1nn(CCc2nn[nH]n2)c2nc(-c3ccc(C4CCCCC4)cc3)cc(C(F)(F)F)c12 returned Rv3671c protease 5.2, RecA splice inh 34.3*, GDH-TPI inh 0.0, FBA Mtb inh 1.2 and UGM FP inh -0.9.
For CCC(=O)NC(C)c1cc(Cl)c2ccccc2c1O (stereo unspecified) the results were Rv3671c protease -6.2, Mtb bLac sens 0.1, GDH-TPI inh -4.3, FBA Mtb inh 8.7 and UGM FP inh 5.5.
`COc1ccc(/C=C/C(=O)c2ccc(OC)cc2OC)cc1` gave Rv3671c protease 1.2, RecA splice inh 4.1, Mtb bLac sens 68.0, GDH-TPI inh 38.2*, FBA Mtb inh 4.6 and UGM FP inh 0.4.
Screening Cc1ccc(/C=c2\sc3nc(-c4ccccc4Br)nn3c2=O)o1 returned Rv3671c protease -13.2, RecA splice inh 0.8, Mtb bLac sens 17.0, GDH-TPI inh 26.1, FBA Mtb inh -1.0 and UGM FP inh 0.8.
For COc1ccc(N2CCN(C(=O)c3ccc(Cl)c(S(=O)(=O)N4CCOCC4)c3)CC2)cc1 the results were GDH-TPI inh 1.4 and FBA Mtb inh -0.3.
Screening CC(C)N1CCC(=NNC(=O)c2ccccc2[N+](=O)[O-])CC1 returned Rv3671c protease 2.2, RecA splice inh -3.7, Mtb bLac sens 3.4, GDH-TPI inh 2.9, FBA Mtb inh active and UGM FP inh -0.2.
`O=C(Nc1cccc(-c2cnc3ccccc3n2)c1)c1cccc(NC(=O)c2ccco2)c1` gave Rv3671c protease -58.9, RecA splice inh -0.3, Mtb bLac sens 27.9, GDH-TPI inh 12.2, FBA Mtb inh -2.9 and UGM FP inh 4.3.
For COc1ccc(N(C(=O)COc2cccc(C)c2)S(=O)(=O)c2ccc(C)cc2)cc1 the results were Rv3671c protease 1.2, RecA splice inh 52.4*, Mtb bLac sens 5.0, GDH-TPI inh -7.5, FBA Mtb inh 2.0 and UGM FP inh 2.4.
For O=C(CSc1ccccc1F)NC(=O)NC1CCCC1 the results were GDH-TPI inh 0.9 and FBA Mtb inh 2.1.
CC(=O)N[C@@H](Cc1c[nH]c2ccccc12)C(=O)OCC(=O)Nc1cc(C)on1 was read as GDH-TPI inh -0.5 and FBA Mtb inh 0.3.
S=C(NCCc1ccccc1)N/N=C/c1cccs1 was read as Rv3671c protease -14.7, RecA splice inh -2.9, Mtb bLac sens 93.3, GDH-TPI inh 20.7, FBA Mtb inh 0.6 and UGM FP inh 1.2.
For CC1S/C(=N/N=C/c2ccco2)NC1=O (stereo unspecified) the results were Rv3671c protease -4.7, RecA splice inh -4.5, Mtb bLac sens 15.4, GDH-TPI inh 38.8*, FBA Mtb inh -1.6 and UGM FP inh 1.0.
Screening Cc1ccc(NC(=O)Cn2nnc(C(=O)NCc3ccc(Cl)cc3)c2N)cc1F returned Rv3671c protease -22.1, RecA splice inh 0.7, Mtb bLac sens 2.3, GDH-TPI inh 5.2, FBA Mtb inh -1.7 and UGM FP inh -3.0.
C(=N\Nc1ccc2nncn2n1)/c1ccco1 was read as Rv3671c protease 11.7, RecA splice inh -3.6, Mtb bLac sens -2.0, GDH-TPI inh 17.5, FBA Mtb inh -0.1 and UGM FP inh -0.9.
For CCN(CC)c1ccc(/C=C(\C#N)C(N)=O)cc1 the results were GDH-TPI inh 6.0 and FBA Mtb inh -29.4.
C=CCn1c(O)c(C=Nc2ccc(OC)cc2C)c(=O)[nH]c1=O was read as Rv3671c protease 5.8, RecA splice inh -12.2, Mtb bLac sens 50.1, GDH-TPI inh 42.5*, FBA Mtb inh 0.1 and UGM FP inh 4.1.
`Cc1cc(-c2ccccc2)[nH]c(=O)c1S(=O)(=O)c1ccccc1` gave Rv3671c protease -1.0, RecA splice inh 2.5, Mtb bLac sens -13.0, GDH-TPI inh 26.8, FBA Mtb inh 107.2* and UGM FP inh 1.5.
For COc1ccccc1-c1nnc(-c2ccc(C)cc2)o1 the results were Rv3671c protease -1.7, RecA splice inh 2.1, Mtb bLac sens 3.1, GDH-TPI inh -4.6, FBA Mtb inh 15.1 and UGM FP inh 0.1.
For O=C(N/N=C/C=C/c1ccccc1)c1cc(C2CC2)[nH]n1 the results were Rv3671c protease 7.0, RecA splice inh -1.0, Mtb bLac sens -3.6, GDH-TPI inh 66.9*, FBA Mtb inh -0.9 and UGM FP inh -1.8.
`C/C(=N\NC(=O)c1ccc(OC2CCCC2)cc1)c1ccc(O)cc1` gave Rv3671c protease -16.5, Mtb bLac sens inconclusive, GDH-TPI inh 14.1, FBA Mtb inh 2.3 and UGM FP inh 1.6.
CC(=O)NCCn1c(SCC(=O)NCCc2ccc(S(N)(=O)=O)cc2)nc2ccccc2c1=O was read as Rv3671c protease -0.7, RecA splice inh -1.4, Mtb bLac sens -2.2, GDH-TPI inh -5.3, FBA Mtb inh -1.2 and UGM FP inh 0.7.
For COc1ccc(CN2CCC2(C)C(=O)NCCc2c[nH]c3ccccc23)c2ccccc12 (stereo unspecified) the results were GDH-TPI inh 6.6 and FBA Mtb inh 1.9.
Screening CCCn1c(N/N=C\C=C\c2ccccc2)nc2c1c(=O)[nH]c(=O)n2C returned Rv3671c protease 0.1, RecA splice inh -2.7, Mtb bLac sens 70.2, GDH-TPI inh 31.1*, FBA Mtb inh -4.2 and UGM FP inh 0.0.
CSc1cc(-c2ccccc2)n(C)c(=O)c1C#N was read as Rv3671c protease -2.5, RecA splice inh 0.9, Mtb bLac sens -2.3, GDH-TPI inh 3.2, FBA Mtb inh -3.3 and UGM FP inh -1.0.
Cc1cc(=O)[nH]c(N/N=C/c2cc(C)n(CC(F)(F)F)c2C)n1 was read as Rv3671c protease 7.5, RecA splice inh -3.5, Mtb bLac sens -4.8, GDH-TPI inh 40.3*, FBA Mtb inh 2.9 and UGM FP inh -1.1.
`COc1cc(/C=N/Nc2ccc(S(N)(=O)=O)cc2[N+](=O)[O-])cc(OC)c1O` gave Rv3671c protease 7.7, RecA splice inh -1.8, Mtb bLac sens -7.8, GDH-TPI inh 41.5*, FBA Mtb inh -22.9 and UGM FP inh 3.0.
`O=c1c2cc(N3CCOCC3)ccc2[nH]c(=S)n1CCCN1CCCCC1` gave Rv3671c protease -6.8, RecA splice inh -11.2, Mtb bLac sens inconclusive, GDH-TPI inh 30.6*, FBA Mtb inh 3.9 and UGM FP inh -0.8.
`O=C1CCCC2=C1C(c1ccncc1)Nc1ccccc1N2` (stereo unspecified) gave Rv3671c protease 11.1, RecA splice inh 1.9, Mtb bLac sens -1.4, GDH-TPI inh 23.6, FBA Mtb inh 9.1 and UGM FP inh -1.3.

Assay outcomes deposited in PubChem BioAssay by several laboratories.
